# Experimental data taken from the supplement of paper PMC6555819.
# How the values were obtained:
# Assay in all cases: PBM binding z-score (relative to random genomic background probes); higher = stronger binding; sequences stand for … in GC…GCGATTGACAGCGTAGAATGAAGG
# [1] = tested on: RARb homodimer (NR concentration 270 nM)
# In short: (§1)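 Regression normalization was applied to scanned fluorescence from custom Agilent 4×180K protein-binding microarrays. Before scanning, arrays were incubated 1 h with ligand-free nuclear receptor dimers, and binding was detected with antibodies against each partner (one per run). Binding z-scores use the random background probes as reference.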
# [2] = tested on: RARg:RXRa (NR concentration 270 nM, RXRa partner concentration 90 nM)
# In short: as §1
# [3] = tested on: RARg homodimer (NR concentration 270 nM)
# In short: as §1
# [4] = tested on: RXRa DBDmut IVT, anti-RXR (DBD mutation: RXRa K156A/R161A, NR concentration 90 nM)
# In short: as §1
# [5] = tested on: RXRa homodimer (NR concentration 180 nM)
# In short: as §1
# [6] = tested on: THRa:RXRa (NR concentration 90 nM, RXRa partner concentration 90 nM)
# In short: as §1
# [7] = tested on: THRa homodimer (NR concentration 90 nM)
# In short: as §1
# [8] = tested on: VDR homodimer (NR concentration 270 nM)
# In short: as §1
Sequence,PBM binding z-score [1],PBM binding z-score [2],PBM binding z-score [3],PBM binding z-score [4],PBM binding z-score [5],PBM binding z-score [6],PBM binding z-score [7],PBM binding z-score [8]
TCATATAGGTAAACAGGTGCAAGTCCGTAAGTTA,0.278,0.453,0.0324,1.32,1.27,0.672,0.416,1.14
CCTGCTAGGTCAATGGTCAGCTGAAGCAGCTCGC,3.18,3.7,4.37,1.85,2.2,2.36,0.335,0.0523
CCTACTAGGCCACGAAAGGTCATTGATTCAGTGA,4.71,4.9,4.91,1.22,5.5,3.85,1.29,2.66
GGTGCTAGGTCAGGTTGGTCAGCTAACGGGTACG,3.2,2.9,4.21,0.112,1.38,1.94,1.19,0.971
ATCTCTAGGTAATAGTTCAGTGAATCCCGAGGAT,1.24,0.897,1.33,0.172,0.482,0.745,0.701,0.41
GTACCAAGGTGAATAGGACGTTGATGAGTAGGCG,0.539,0.543,0.959,-0.489,0.542,1.24,0.345,0.0653
GCTGCTAGGTCAGGGTGGTCAGCTAACGGGTACG,3.07,2.91,3.73,0.223,1.41,2.12,0.797,0.245
GCGACTGGGGCATCAGCATGTTACCATAACTTAA,0.222,0.263,0.143,0.363,0.217,0.125,-0.404,-0.64
CGAACTAGGTTATTGACAGGACAGTGAATAGTAA,0.991,1.04,0.618,0.59,0.57,1.27,-0.0792,0.278
AATACAGGGTCATCGTAGGCCAGAGTCCGCACAG,3.75,5.73,5.28,3.35,6.62,4.68,1.62,3.38
TCTATTAGTTTATTAGGGCAACCGAAACAGCGGA,1.56,1.15,1.09,1.92,0.82,1.54,1.62,1.29
CGTCCAAGGGCAAAGGTCAGTGAAGAGATGACGG,4.71,6.32,5.49,1.64,6.15,3.45,0.298,1.34
ATCTTTAGGTAACAAGTTCAGTGAAAGAGAGGAC,2.04,1.56,1.48,1.65,0.993,2.13,1.4,2.79
AGAATGAGGCTATTAAGATCAGGGAATTGCGGTC,-0.0206,-0.0314,0.143,0.0802,0.257,0.48,-0.292,-0.448
TCTGGTAGATCAACAGGAGGTTAAGAAAGATCGA,0.385,0.66,0.298,0.299,0.827,0.849,-0.374,0.00452
TAGCCTAGGTCATGGGCCGGTATACCACGCGAAC,3.04,4.1,4.58,-0.511,3.4,3.15,1.37,0.45
CCGAGTAGGTTATTGGGCATTCAGGCAACGGTGA,0.361,0.0352,0.187,0.421,0.183,0.0204,0.103,0.256
TCCATTAGTTGATTAGGGCAACCGAAACAGCGGA,0.875,0.57,0.556,1.09,0.491,0.718,0.498,0.246
CCGACTGGGGCATGAGGTTACCATAAGCCAGCCC,1.43,1.29,0.922,-0.569,1.25,1.89,0.853,-0.0736

Sequence,PBM binding z-score [1],PBM binding z-score [2],PBM binding z-score [3],PBM binding z-score [4],PBM binding z-score [5],PBM binding z-score [6],PBM binding z-score [7],PBM binding z-score [8]
TCATATAGGAAATACAGGTGAAAGTCGGCATCTA,0.167,0.527,0.553,2.12,1.37,0.441,0.299,0.241
GCATATTGGTAATACAAGGTGAAAGTCCGATTGT,0.603,0.0948,0.327,0.349,0.367,2.39,1,-0.108
CGTCCTAGGTCATAGGAGGTCAGTGAAGACAGAT,4.83,5.44,5.84,2.08,4.28,5.13,1.73,2.29
TCTCGTAGATCAGCAGGTTAAGAAAGCTGGCCAA,-0.209,-0.0899,-0.67,0.451,0.405,0.0434,-0.546,-0.597
CTGACTGGGGCATAAGGTTACCATAAGCCAGCCC,1.92,1.99,1.46,-0.277,1.4,2.42,1.35,-0.328
GCGACTGGGGGAAAGCAGGTTACCATAAGGTTGG,0.976,0.585,0.39,0.147,0.696,2.25,0.613,0.229
GCTCGTTGGTCAGTAAAAGGTCACACACCGGTCG,5.31,5.69,5.36,0.666,5.85,3.91,2.35,2.44
CCTAGTTGGTCTAGGTCACACACGCTATAGGTAC,3,2.36,2.69,0.925,1.88,2.99,2.78,1.78
CCTACTGGGCCAAAAAAGTCATTGATGCCGATAA,-0.0259,-0.155,0.0325,-0.134,-0.184,-0.184,-0.612,-0.687
AGGCAAAGTTCATCTAGGTAACGTAAGATATGCT,3.56,5.33,5.75,4.59,4.37,3.18,0.436,4.85
AGAATGAGGTTACCAAATATCAGGGAAACGCTTG,0.779,1.91,1.86,1.24,2.52,2.67,0.824,0.512
AGAACGAGGGCACGCTGAGTTGAGAGCAGAGTAG,1.24,2.01,2.05,1.81,1.57,1.95,-0.054,1.29
CCTGCTAGGTCAGGGTCAGCTAATCTACAGTATG,4.16,4.45,5.23,1.37,4.03,3.48,1.81,1.01
AGTCAAAGTTCAGGACGAGGTAGCGTAAAGCACG,2.76,4.44,4.55,2.81,2.93,2.9,0.672,2.05
ATATGTAGGTTATCGGGTCATTCAATTTGCGCAT,3.35,3.52,2.68,1.57,3.4,3.59,2.86,2.76
CGTCAAGGTTCAACTAAGGTAACGTAAAGCACGC,2.36,3.57,2.98,4.42,3.53,5.38,1.72,3.36
TAGCCTAGGTCATGGGCCCGTATACCACGCGAAC,2.95,4.3,4.56,-0.133,3.53,3.13,1.76,0.701
TCTCGGAGGACACTAAGGTCAGAGCTTTCCAGAG,3.82,3.4,3.84,1.33,2.26,3.71,3.11,2.73
TCATATAGGTAATACAGGAGAAAGTCGGCATCTA,-0.136,0.519,0.598,1.48,0.686,0.0311,0.0486,0.233

Sequence,PBM binding z-score [1],PBM binding z-score [2],PBM binding z-score [3],PBM binding z-score [4],PBM binding z-score [5],PBM binding z-score [6],PBM binding z-score [7],PBM binding z-score [8]
TCGAGTAGGTTGCCAATGGGGCATTCAGCTTTCT,-0.36,-0.509,-0.841,0.244,-0.482,-0.51,-0.951,-0.846
AGAACGAGGGCACCCTGAGTTGATAGCAGAGTAG,0.823,1.54,1.76,1.42,1.14,1.59,-0.12,1.36
CCGACTGGGGCTGAAAGGTTACCATACCATCCGG,1.92,1.33,0.724,-0.859,1.75,0.974,-0.189,-0.252
CGAACTTGGTCAAGGACAGTGAATCTCCGCACGC,0.692,0.479,1.1,0.243,0.275,1.89,1.37,-0.254
TCGAGTAGGTTAATCGGGGCATTCAGCCAACATA,0.592,0.49,0.334,0.443,0.518,1.99,-0.373,0.184
CCGACTGGGGAAAAGGTTACCATACTCAGTACGA,1.79,1.37,0.901,0.237,1.86,1.05,-0.101,0.0305
GCTGCTAGGTCAACTGATTGTCAGCTAAAGCTCG,3.35,4.28,4.95,1.3,2.55,2.89,0.691,0.00113
CGAACTAGGTCATTAACAGGACAGTGAATAGTAA,2.34,4.13,4.05,2.35,2.29,2.76,0.884,1.15
CGTCCAAGGTCAATGCTAGGTCAGAGAAAGCATT,5.02,7.59,7.07,3.6,6.03,4.58,3,2.77
GGAACGTGGGCAAAGTTGATAGCATCTGTCGACG,-0.345,-0.158,-0.178,-0.177,-0.03,-0.579,-0.838,-0.389
CGTCAAAGTTCAGCTAAGGTAACGTAAAGCACGC,3.8,4.28,5.29,3.46,3.15,5.46,2.11,1.84
CGGCCAAGGTCAGCAGGTCAGTGAAAGCGACGTG,5.01,6.21,6.95,2.22,5.05,3.85,1.94,1.09
GCTAGTTGGTCAGTAAAAGGTCACGCACCGGTCG,5.17,6.19,5.77,0.692,6.35,3.75,2.43,2.07
CAAACTAGGCCAAAGGTCAAAGTCGAGCCAACCA,4.89,6.83,5.59,1.38,7.49,3.93,0.417,1.61
TCTTGTGGATCAAGCAGGTTAAGAAAGCCTGAGT,0.266,-0.132,-0.515,0.604,0.211,0.309,-0.303,0.15
GCTTGTAGATCGAGGTTAAGAAAGACTAAGCTAA,0.303,0.377,0.00467,0.166,1.04,1.38,-0.253,-0.273
CCAGACAGGTGCGAAGGTAACTCAGCCTCGATTA,-0.418,-0.29,-0.243,0.384,-0.121,-0.305,-0.159,-0.453
AGAATGAGGTGATACGTAGATCAGGGAAGAAAGT,0.297,0.451,0.546,-0.351,0.719,1.57,0.357,-0.382
